The supplement of paper PMC12067093, “Discovery and optimisation of a covalent ligand for TRIM25 and its application to targeted protein ubiquitination” (Chemical Science, 2025)
The full data set covers some 21,000 targets. This sample favours those with the largest changes.
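Note: competitive chemoproteomic profiling in live THP-1 cells with an iodoacetamide desthiobiotin (IA-DTB) probe, comparing probe-labelled peptide intensities in compound-treated cells against DMSO-treated controls.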

Chain of UniProt Q92540 (Q92540 whole entry, looked up): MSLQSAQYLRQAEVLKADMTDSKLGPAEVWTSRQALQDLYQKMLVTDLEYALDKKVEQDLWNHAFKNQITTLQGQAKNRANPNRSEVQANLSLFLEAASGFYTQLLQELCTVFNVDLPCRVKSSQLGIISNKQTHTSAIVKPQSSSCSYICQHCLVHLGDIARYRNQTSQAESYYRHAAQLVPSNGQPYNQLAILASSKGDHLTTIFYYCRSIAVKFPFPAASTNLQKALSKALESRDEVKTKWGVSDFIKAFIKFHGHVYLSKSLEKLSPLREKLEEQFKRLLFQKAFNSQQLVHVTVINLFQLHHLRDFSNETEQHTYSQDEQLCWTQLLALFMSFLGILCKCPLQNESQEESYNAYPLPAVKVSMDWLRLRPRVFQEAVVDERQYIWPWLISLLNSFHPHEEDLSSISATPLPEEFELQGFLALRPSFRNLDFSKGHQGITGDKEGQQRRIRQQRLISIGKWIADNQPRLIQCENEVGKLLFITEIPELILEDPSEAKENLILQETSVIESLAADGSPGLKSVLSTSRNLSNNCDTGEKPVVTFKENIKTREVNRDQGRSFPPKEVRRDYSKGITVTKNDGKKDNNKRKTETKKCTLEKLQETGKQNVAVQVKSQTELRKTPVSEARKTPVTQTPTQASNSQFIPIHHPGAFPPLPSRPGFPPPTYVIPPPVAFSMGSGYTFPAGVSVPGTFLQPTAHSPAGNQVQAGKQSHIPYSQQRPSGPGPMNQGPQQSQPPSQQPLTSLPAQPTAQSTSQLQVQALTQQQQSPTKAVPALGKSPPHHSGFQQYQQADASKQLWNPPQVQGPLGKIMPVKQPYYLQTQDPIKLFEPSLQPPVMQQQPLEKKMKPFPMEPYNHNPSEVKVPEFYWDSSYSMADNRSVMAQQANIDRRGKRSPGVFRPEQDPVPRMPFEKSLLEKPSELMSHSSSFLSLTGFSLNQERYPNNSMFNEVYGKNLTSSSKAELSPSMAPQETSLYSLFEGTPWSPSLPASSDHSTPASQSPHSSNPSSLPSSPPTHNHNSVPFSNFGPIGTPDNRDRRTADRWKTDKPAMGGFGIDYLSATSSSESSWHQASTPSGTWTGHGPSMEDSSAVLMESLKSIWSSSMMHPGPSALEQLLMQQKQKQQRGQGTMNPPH
Chain of UniProt Q9NXE4 (Q9NXE4 whole entry, looked up): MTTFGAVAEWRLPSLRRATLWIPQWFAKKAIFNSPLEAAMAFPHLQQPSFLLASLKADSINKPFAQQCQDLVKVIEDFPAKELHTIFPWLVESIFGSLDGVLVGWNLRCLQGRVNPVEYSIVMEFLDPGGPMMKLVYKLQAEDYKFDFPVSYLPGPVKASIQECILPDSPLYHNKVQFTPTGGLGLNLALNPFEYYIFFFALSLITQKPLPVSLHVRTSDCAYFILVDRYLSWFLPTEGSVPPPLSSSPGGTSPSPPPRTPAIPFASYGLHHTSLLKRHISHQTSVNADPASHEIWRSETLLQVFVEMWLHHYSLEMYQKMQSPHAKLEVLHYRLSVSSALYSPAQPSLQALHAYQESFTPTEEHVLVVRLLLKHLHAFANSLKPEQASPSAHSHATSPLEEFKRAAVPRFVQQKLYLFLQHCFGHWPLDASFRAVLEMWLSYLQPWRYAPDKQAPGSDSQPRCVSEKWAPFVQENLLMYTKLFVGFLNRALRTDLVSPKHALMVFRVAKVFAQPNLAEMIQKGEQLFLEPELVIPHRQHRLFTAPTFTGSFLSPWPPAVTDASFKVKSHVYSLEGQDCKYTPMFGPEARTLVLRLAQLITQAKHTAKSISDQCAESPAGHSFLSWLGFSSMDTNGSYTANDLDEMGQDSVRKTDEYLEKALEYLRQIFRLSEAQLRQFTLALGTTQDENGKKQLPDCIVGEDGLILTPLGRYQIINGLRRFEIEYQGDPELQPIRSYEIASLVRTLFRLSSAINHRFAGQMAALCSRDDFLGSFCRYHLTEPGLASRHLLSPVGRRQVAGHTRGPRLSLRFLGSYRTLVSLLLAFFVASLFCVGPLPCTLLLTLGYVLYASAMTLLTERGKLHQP
Chain of UniProt Q96RF0 (Q96RF0 whole entry, looked up): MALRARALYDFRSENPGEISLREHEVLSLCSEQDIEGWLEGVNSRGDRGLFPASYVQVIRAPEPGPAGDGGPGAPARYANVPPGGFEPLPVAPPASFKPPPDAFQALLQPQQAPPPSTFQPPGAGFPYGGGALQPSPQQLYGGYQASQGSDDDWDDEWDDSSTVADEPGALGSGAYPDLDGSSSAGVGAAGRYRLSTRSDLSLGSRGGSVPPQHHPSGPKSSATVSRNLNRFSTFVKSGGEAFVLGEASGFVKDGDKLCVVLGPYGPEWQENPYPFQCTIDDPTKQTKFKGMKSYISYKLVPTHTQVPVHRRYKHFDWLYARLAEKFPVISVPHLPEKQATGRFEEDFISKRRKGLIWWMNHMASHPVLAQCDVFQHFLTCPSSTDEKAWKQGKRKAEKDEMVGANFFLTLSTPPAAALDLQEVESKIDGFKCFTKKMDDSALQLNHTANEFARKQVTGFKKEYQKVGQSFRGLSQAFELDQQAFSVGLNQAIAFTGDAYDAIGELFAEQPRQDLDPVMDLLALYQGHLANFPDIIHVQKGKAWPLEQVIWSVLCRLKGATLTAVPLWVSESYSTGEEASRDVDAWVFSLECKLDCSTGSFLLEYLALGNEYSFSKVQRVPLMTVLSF
Chain of UniProt Q8N697 (Q8N697 whole entry): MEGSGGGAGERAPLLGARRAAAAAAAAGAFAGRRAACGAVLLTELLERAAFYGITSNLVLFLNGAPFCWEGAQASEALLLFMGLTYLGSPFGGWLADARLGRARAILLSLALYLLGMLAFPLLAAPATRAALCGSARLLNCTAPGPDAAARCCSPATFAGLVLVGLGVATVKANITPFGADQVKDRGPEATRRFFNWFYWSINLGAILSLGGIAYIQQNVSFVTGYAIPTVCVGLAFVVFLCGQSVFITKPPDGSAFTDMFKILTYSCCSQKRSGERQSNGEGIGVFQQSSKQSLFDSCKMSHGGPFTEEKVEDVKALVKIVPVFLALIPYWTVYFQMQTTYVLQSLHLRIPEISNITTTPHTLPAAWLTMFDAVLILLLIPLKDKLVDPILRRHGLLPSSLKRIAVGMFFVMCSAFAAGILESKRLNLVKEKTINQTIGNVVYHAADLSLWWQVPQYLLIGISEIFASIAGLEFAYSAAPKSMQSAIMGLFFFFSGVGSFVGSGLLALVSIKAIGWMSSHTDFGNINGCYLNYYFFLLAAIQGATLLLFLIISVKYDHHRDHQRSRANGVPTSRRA
Chain of UniProt Q15005 (Q15005 whole entry): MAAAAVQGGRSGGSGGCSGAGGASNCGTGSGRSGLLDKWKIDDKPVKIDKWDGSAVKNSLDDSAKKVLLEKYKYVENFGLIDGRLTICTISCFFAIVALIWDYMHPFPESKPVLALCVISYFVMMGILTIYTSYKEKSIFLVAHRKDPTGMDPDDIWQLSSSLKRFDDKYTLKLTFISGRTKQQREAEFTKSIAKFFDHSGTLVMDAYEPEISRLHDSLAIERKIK
Chain of UniProt P34896 (P34896 whole entry, looked up): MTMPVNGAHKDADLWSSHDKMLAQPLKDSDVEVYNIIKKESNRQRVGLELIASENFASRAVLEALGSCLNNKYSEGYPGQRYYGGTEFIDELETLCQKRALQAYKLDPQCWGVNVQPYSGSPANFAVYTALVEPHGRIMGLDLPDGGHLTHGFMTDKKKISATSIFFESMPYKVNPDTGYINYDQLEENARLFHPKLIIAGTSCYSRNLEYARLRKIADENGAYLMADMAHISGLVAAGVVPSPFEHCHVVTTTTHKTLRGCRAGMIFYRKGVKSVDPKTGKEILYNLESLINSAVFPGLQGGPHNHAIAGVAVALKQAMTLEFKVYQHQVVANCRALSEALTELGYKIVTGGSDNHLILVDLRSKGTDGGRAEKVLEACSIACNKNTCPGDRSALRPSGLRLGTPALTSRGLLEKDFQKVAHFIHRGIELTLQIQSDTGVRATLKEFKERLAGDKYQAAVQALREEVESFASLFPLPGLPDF
Chain of UniProt Q15758 (Q15758 whole entry, looked up): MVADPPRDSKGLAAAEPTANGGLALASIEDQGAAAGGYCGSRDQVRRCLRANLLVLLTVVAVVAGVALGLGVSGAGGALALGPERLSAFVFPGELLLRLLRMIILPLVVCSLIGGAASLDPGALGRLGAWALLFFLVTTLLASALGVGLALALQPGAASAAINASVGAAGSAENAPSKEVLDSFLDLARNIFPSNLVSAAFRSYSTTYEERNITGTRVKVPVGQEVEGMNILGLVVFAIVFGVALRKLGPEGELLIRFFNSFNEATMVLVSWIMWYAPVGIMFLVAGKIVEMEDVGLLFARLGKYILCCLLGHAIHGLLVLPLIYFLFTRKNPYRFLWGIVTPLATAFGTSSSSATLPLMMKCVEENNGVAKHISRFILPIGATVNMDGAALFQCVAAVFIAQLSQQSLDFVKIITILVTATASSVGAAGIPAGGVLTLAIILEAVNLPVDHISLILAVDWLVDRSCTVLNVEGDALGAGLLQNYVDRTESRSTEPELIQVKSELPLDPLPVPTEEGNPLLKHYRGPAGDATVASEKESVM
Chain of UniProt Q9Y371 (Q9Y371 whole entry, looked up): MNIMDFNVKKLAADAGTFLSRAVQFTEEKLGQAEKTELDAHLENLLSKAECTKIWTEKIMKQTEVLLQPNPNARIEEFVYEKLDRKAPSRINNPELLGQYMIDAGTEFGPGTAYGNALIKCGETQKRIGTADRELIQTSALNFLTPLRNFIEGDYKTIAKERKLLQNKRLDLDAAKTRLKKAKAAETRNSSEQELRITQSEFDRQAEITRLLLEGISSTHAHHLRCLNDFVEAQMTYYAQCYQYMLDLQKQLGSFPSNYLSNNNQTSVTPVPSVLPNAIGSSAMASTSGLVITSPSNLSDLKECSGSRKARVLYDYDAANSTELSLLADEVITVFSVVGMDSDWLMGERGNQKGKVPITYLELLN

The targets below were run with CC1Cc2ccccc2N1C(=O)C1CCCN(C1)C(=O)CCl (mixture of isomers) [TRIM25 ligand 11 (diastereomer mixture)] (assay: probe-labelled cysteine peptide fold change vs DMSO (competition) (log2 fold change); higher = less target engagement (more negative = stronger competition)). Conditions: 10 µM; THP-1; incubation time: 4 h.
For “SH3KBP1_Q96B97_301_DCIDVGWWEGELNGRR (UniProt Q96B97)”, the “probe-labelled cysteine peptide fold change” value was -0.0866. In the case of “SNUPN_O95149_356_GSSHSPDHPGCLMEN (UniProt O95149)”, the “probe-labelled cysteine peptide fold change” value is reported as 0.0268. With “SLC7A6OS_Q96CW6_62_AAENNVFHLVATVCSQEEPVQPLLR (UniProt Q96CW6)” the “probe-labelled cysteine peptide fold change” value was -0.0977. In the case of “SLC7A7_Q9UM01_349_EGHLPDAICMIHVER (UniProt Q9UM01)”, the “probe-labelled cysteine peptide fold change” value is reported as 0.0357. With “SLC2A9_Q9NRM0_36_ALLECDHLR (UniProt Q9NRM0)” the “probe-labelled cysteine peptide fold change” value was -0.0472. For “SMARCB1_Q12824_167_TFPLCFDDHDPAVIHENASQPEVLVPIRLDMEIDGQKLR (UniProt Q12824)”, the “probe-labelled cysteine peptide fold change” value was -0.0714. In the case of “SHMT1_P34896_335_VYQHQVVANCR (UniProt P34896)”, the “probe-labelled cysteine peptide fold change” value is reported as 0.0178. In the case of “RRM1_P23921_218_WFTHASPTLFNAGTNRPQLSSCFLLSMKDDSIEGIYDTLK (UniProt P23921)”, the “probe-labelled cysteine peptide fold change” value is reported as 0.111. With “SH3GLB1_Q9Y371_304_ECSGSR (UniProt Q9Y371)” the “probe-labelled cysteine peptide fold change” value was -0.137. In the case of “RPS17_P08708_35_RVCEEIAIIPSKK (UniProt P08708)”, the “probe-labelled cysteine peptide fold change” value is reported as -0.177. With “RSBN1_Q5VWQ0_282_EVQTVCAGLTR (UniProt Q5VWQ0)” the “probe-labelled cysteine peptide fold change” value was 0.00457. “SEC23B_Q15437_40_MVVPLACLLTPLK (UniProt Q15437)” was tested, and the “probe-labelled cysteine peptide fold change” value was -0.0615. For “SPCS2_Q15005_17+26_SGGSGGCSGAGGASNCGTGSGR (UniProt Q15005)”, the “probe-labelled cysteine peptide fold change” value was -0.266. With “SLC15A4_Q8N697_269_ILTYSCCSQK (UniProt Q8N697)” the “probe-labelled cysteine peptide fold change” value was -0.00859. With “SNX27_Q96L92_432+434_TCEGYNEIIFPHCACDSR (UniProt Q96L92)” the “probe-labelled cysteine peptide fold change” value was 0.835. In the case of “SMAD9_O15198_93_GLPHVIYCR<|>SMAD3_Q15796_89_GLPHVIYCR<|>SMAD2_Q99717_129_GLPHVIYCR (UniProt Q99717+Q15796+O15198)”, the “probe-labelled cysteine peptide fold change” value is reported as -0.076. In the case of “SEL1L3_Q68CR1_475_QEACHLHNSYLDLQR (UniProt Q68CR1)”, the “probe-labelled cysteine peptide fold change” value is reported as -0.0373. For “SLC1A5_Q15758_467_SCTVLNVEGDALGAGLLQNYVDR (UniProt Q15758)”, the “probe-labelled cysteine peptide fold change” value was -0.0169. With “SNX18_Q96RF0-2_570_CNTISFATLAEIHHFHQIR (UniProt Q96RF0)” the “probe-labelled cysteine peptide fold change” value was 0.155. In the case of “SMPD4_Q9NXE4_221_TSDCAYFILVDR (UniProt Q9NXE4)”, the “probe-labelled cysteine peptide fold change” value is reported as 0.14. In the case of “SMG7_Q92540_537_NLSNNCDTGEKPVVTFK (UniProt Q92540)”, the “probe-labelled cysteine peptide fold change” value is reported as -0.036. For “SBF1_O95248_839_VCTESGVTSDHLK (UniProt O95248)”, the “probe-labelled cysteine peptide fold change” value was 0.116. With “SPATA5_Q8NB90_574_VLCNEAGLCALRR (UniProt Q8NB90)” the “probe-labelled cysteine peptide fold change” value was -0.161. In the case of “SMAD4_Q13485_127_CDSVCVNPYHYER (UniProt Q13485)”, the “probe-labelled cysteine peptide fold change” value is reported as 0.000739.

Same assay, conditions: 50 µM; THP-1; incubation time: 4 h
For “SLC25A16_P16260_246_THVNLLCGGVAGAIAQTISYPFDVTR (UniProt P16260)”, the “probe-labelled cysteine peptide fold change” value was 0.384. “RPS2_P15880_222_KLLMMAGIDDCYTSAR (UniProt P15880)” was tested, and the “probe-labelled cysteine peptide fold change” value was -0.607. In the case of “SAMD4B_Q5PRF9_20_GWNECEQTVALLSLLK<|>SAMD4A_Q9UPU9_20_GWNECEQTVALLSLLK (UniProt Q9UPU9+Q5PRF9)”, the “probe-labelled cysteine peptide fold change” value is reported as 0.121. “RREB1_Q92766_291_DAMGRPFIQNNPSIPAGFHDLGFTDFSCR (UniProt Q92766)” was tested, and the “probe-labelled cysteine peptide fold change” value was -0.0626. With “SCAPER_Q9BY12_336_DSLHSCDHPLAEK (UniProt Q9BY12)” the “probe-labelled cysteine peptide fold change” value was -0.308. For “SCAF11_Q99590_566_VYQPVSCPLSDLSENVESVVNEEK (UniProt Q99590)”, the “probe-labelled cysteine peptide fold change” value was -0.138. “SND1_Q7KZF4_96_EVCFTIENK (UniProt Q7KZF4)” was tested, and the “probe-labelled cysteine peptide fold change” value was 0.0683. “SCFD2_Q8WU76_507_ALAQVFCEESGLSPLLQK (UniProt Q8WU76)” was tested, and the “probe-labelled cysteine peptide fold change” value was 0.0426. With “RUBCNL_Q9H714_641_QCFQSSECPR (UniProt Q9H714)” the “probe-labelled cysteine peptide fold change” value was 0.15. “SCAF11_Q99590_553_TDVCTVHLPNDFPTCLTSESK (UniProt Q99590)” was tested, and the “probe-labelled cysteine peptide fold change” value was -0.221. For “SFMBT2_Q5VUG0_796_CPPTKPEGTEDTKQEEEERLVLESNPLEWTVTDVVR (UniProt Q5VUG0)”, the “probe-labelled cysteine peptide fold change” value was -0.0391. In the case of “SIRT5_Q9NXA8_293+303_FHFQGPCGTTLPEALACHENETVS (UniProt Q9NXA8)”, the “probe-labelled cysteine peptide fold change” value is reported as -0.0498. In the case of “RTRAF_Q9Y224_19_LTALDYHNPAGFNCK (UniProt Q9Y224)”, the “probe-labelled cysteine peptide fold change” value is reported as 0.404. In the case of “RTN3_O95197-3_46_SCSSSCAVHDLIFWR (UniProt O95197)”, the “probe-labelled cysteine peptide fold change” value is reported as -0.919. With “SH3KBP1_Q96B97_301_DCIDVGWWEGELNGRR (UniProt Q96B97)” the “probe-labelled cysteine peptide fold change” value was -0.063. “SNUPN_O95149_356_GSSHSPDHPGCLMEN (UniProt O95149)” was tested, and the “probe-labelled cysteine peptide fold change” value was -0.656. “SLC7A6OS_Q96CW6_62_AAENNVFHLVATVCSQEEPVQPLLR (UniProt Q96CW6)” was tested, and the “probe-labelled cysteine peptide fold change” value was -0.671. “SLC7A7_Q9UM01_349_EGHLPDAICMIHVER (UniProt Q9UM01)” was tested, and the “probe-labelled cysteine peptide fold change” value was 0.0274. For “SLC2A9_Q9NRM0_36_ALLECDHLR (UniProt Q9NRM0)”, the “probe-labelled cysteine peptide fold change” value was -0.18. “SMARCB1_Q12824_167_TFPLCFDDHDPAVIHENASQPEVLVPIRLDMEIDGQKLR (UniProt Q12824)” was tested, and the “probe-labelled cysteine peptide fold change” value was 0.0299. In the case of “SHMT1_P34896_335_VYQHQVVANCR (UniProt P34896)”, the “probe-labelled cysteine peptide fold change” value is reported as 0.112. For “RRM1_P23921_218_WFTHASPTLFNAGTNRPQLSSCFLLSMKDDSIEGIYDTLK (UniProt P23921)”, the “probe-labelled cysteine peptide fold change” value was 0.0345. “SH3GLB1_Q9Y371_304_ECSGSR (UniProt Q9Y371)” was tested, and the “probe-labelled cysteine peptide fold change” value was 0.575. With “RPS17_P08708_35_RVCEEIAIIPSKK (UniProt P08708)” the “probe-labelled cysteine peptide fold change” value was 0.0725. With “RSBN1_Q5VWQ0_282_EVQTVCAGLTR (UniProt Q5VWQ0)” the “probe-labelled cysteine peptide fold change” value was -0.119. “SEC23B_Q15437_40_MVVPLACLLTPLK (UniProt Q15437)” was tested, and the “probe-labelled cysteine peptide fold change” value was -0.0659. In the case of “SPCS2_Q15005_17+26_SGGSGGCSGAGGASNCGTGSGR (UniProt Q15005)”, the “probe-labelled cysteine peptide fold change” value is reported as -0.603. “SLC15A4_Q8N697_269_ILTYSCCSQK (UniProt Q8N697)” was tested, and the “probe-labelled cysteine peptide fold change” value was -0.114. With “SNX27_Q96L92_432+434_TCEGYNEIIFPHCACDSR (UniProt Q96L92)” the “probe-labelled cysteine peptide fold change” value was 0.695. In the case of “SMAD9_O15198_93_GLPHVIYCR<|>SMAD3_Q15796_89_GLPHVIYCR<|>SMAD2_Q99717_129_GLPHVIYCR (UniProt Q99717+Q15796+O15198)”, the “probe-labelled cysteine peptide fold change” value is reported as -0.0521. In the case of “SEL1L3_Q68CR1_475_QEACHLHNSYLDLQR (UniProt Q68CR1)”, the “probe-labelled cysteine peptide fold change” value is reported as -0.0246. “SLC1A5_Q15758_467_SCTVLNVEGDALGAGLLQNYVDR (UniProt Q15758)” was tested, and the “probe-labelled cysteine peptide fold change” value was 0.588. For “SNX18_Q96RF0-2_570_CNTISFATLAEIHHFHQIR (UniProt Q96RF0)”, the “probe-labelled cysteine peptide fold change” value was 0.111. “SMPD4_Q9NXE4_221_TSDCAYFILVDR (UniProt Q9NXE4)” was tested, and the “probe-labelled cysteine peptide fold change” value was 0.266. For “SMG7_Q92540_537_NLSNNCDTGEKPVVTFK (UniProt Q92540)”, the “probe-labelled cysteine peptide fold change” value was -0.226. “SBF1_O95248_839_VCTESGVTSDHLK (UniProt O95248)” was tested, and the “probe-labelled cysteine peptide fold change” value was 0.0908. In the case of “SPATA5_Q8NB90_574_VLCNEAGLCALRR (UniProt Q8NB90)”, the “probe-labelled cysteine peptide fold change” value is reported as -0.0738. “SMAD4_Q13485_127_CDSVCVNPYHYER (UniProt Q13485)” was tested, and the “probe-labelled cysteine peptide fold change” value was 0.0905.
